This passage reports outcome and AC50 results from PubChem BioAssay (EPA / NIEHS).

Broadly, the AC50 is the midpoint of the concentration-response curve, whichever way the signal moves.

The source made the active and inactive calls. The calls were made as follows: active = hit-call score of the fitted dose curve at least 0.9, where 1 is the maximum; inactive = score below 0.9.

Read-out in this experiment: matrix metalloproteinase-1 (MMP1), MMP1 (gene 4312)
Description: LTEA_HepaRG_MMP1: Life Technologies and Expression Analysis (LTEA) Assay for matrix metalloproteinase-1 (MMP1) using HepaRG (AID 2283658). Particulars: mRNA level, 48 h; actives raise or lower the signal. The protocol: LTEA_HepaRG is a cell based, multiplexed-readout assay that uses HepaRG, a human liver cell line, with measurements taken at 48 hours after chemical dosing on a 96-well plate.LTEA_HepaRG_MMP1 is one of 102 assay component(s) measured in the LTEA HepaRG cell culture assay. It is a marker of Fibrosis.Data from the assay component LTEA_HepaRG_MMP1 was analyzed into 1 endpoint. This assay endpoint, LTEA_HepaRG_MMP1, was analyzed with bidirectional fitting relative to DMSO as the negative control and baseline of activity. Using a type of inducible reporter, measures of mRNA induction for gain or loss-of-signal activity can be used to understand regulation of transcription factor activity. To generalize the intended target to other relatable targets, this assay endpoint is annotated to the protease intended target family, where the subfamily is matrix metalloproteinase.
A total of 1060 chemcials from the ToxCast library were tested in eight-point concentration-response experiments. Cell culture and cytotoxicity assays were conducted at Thermo Fisher Scientific's Custom Services facility (Madison, WI). A single lot of human HepaRG cells (Thermo Fisher Scientific, Frederick, MD) was used for the cell culture experiments. 96-well format collagen type I coated plates of human HepaRG cells were prepared using established methods. Briefly, cryopreserved HepaRG cells were thawed, plated at a density of approximately 100,000 cells/well in HepaRG Thaw, Plate, and General Purpose media (HPRG770, Thermo Fisher Scientific), and incubated for 48 hours. 0.5% DMSO was selected as vehicle control to balance the requisite need of DMSO in HepaRG cultures to maintain differentiation (for example, baseline metabolism, proportions of hepatocytes vs. cholangiocytes), while enabling further hepatic receptor pathway activation (for example, PXR and CAR) in response to chemical exposure. 48 hours after plating, the culture medium was replaced with HepaRG Serum-Free Incudtion Media. Cells were exposed to each test chemical in duplicate and maintained in CO2 incubators for another 48 hours. Chemical plates were thawed to room temperature and 200x concentrations of treatment groups were prepared. 8-point conentration-reponse curves were made with the highest exposure at 100 uM, followed by half-log dilutions, all in 0.5% DMSO. Each test plate contained variouse controls, induction positive controls (1mM phenobarbital), cytotoxicity positive controls ([…] aflatoxin B1), vehicle controls (0.5% DMSO), and total lysis controls (0.5% DMSO). Cell morphology images were taken using an Essen IncuCyte FLR automated microscope, with six 96-well plates imaged in about 24 minutes. Images were captured and exported and JPEG files. Spent culture media was transfered to black-well plates for the LDH assay, and remaining media was sorted at -80 C for later use. Cells were treated with RLT buffer and frozen until shipped for gene expression analysis. Total RNA was isolated from the cell suspension in 75 uL of Buffer RLT (Qiagen, Germantown, MD 20874) by Quintiles/Expression Analysis (Durham, NC) using a custom isolation procedure. Total RNA from each plate well was transferred to a preamplification plate. Fluidigm's 96.96 Dynamic ArrayTM (Fluidigm, Amsterdam, the Netherlands) technology was used for gene expression analyses by quantitative reverse transcription polymerase chain reaction (qRT-PCR, performed by Quintiles/Expression Analysis, Durham, NC)89. Standard TaqManTM Assays (Applied Biosystems/ThermoFisher Scientific, Foster City, CA) were used to assess the expression of 93 genes selected based on their selectivity and sensitivity to important hepatic receptors known to be modulated by environmental chemicals; importance in human hepatocyte functionality; and hepatotoxicity. […]
Turning to `CC(C)COC(=O)c1ccccc1C(=O)OCC(C)C`, the outcome was inactive. On the same count and under the same terms, to `C1=Cc2cccc3cccc1c23` belongs “inactive”; to `O=[N+]([O-])C(Br)(CO)CO`, “inactive”. On the same count and under the same terms, to `CN(C)C(=O)Nc1ccc(Cl)cc1` belongs “inactive”.

Take `CO[C@@H]1[C@H](OC(=O)NC(=O)CCl)CC[C@]2(CO2)[C@H]1[C@@]1(C)O[C@@H]1CC=C(C)C`: the compound was classed as inactive. Regarding `ClC1=C(Cl)C2(Cl)C3C(Cl)C=CC3C1(Cl)C2(Cl)Cl` (stereo not given), the compound was called inactive. The same measure, in the same setting: to `CCN(CC)CCO` belongs “inactive”; to `C[C@]12C=CC3=C4CCC(=O)C=C4CC[C@H]3[C@@H]1CC[C@@H]2O`, “inactive”; to `Cc1ccc([N+](=O)[O-])cc1`, “inactive”.

For the compound `Nc1ccc(Cl)cc1N`, the concentration at half-maximal activity (AC50) is 50 µM (active).
